Data reported in PubChem BioAssay AID1159580 (chemical genetic matrix, 2015).
Hit rate of the full screen: of about 5,500 compounds, about 2,000 (36%) were called active. Inconclusive results (about 18%) are left out. Cut-off read from the data, not from the text of the source: active = normalized growth mostly below about 0.91 (no sharp cut-off); inconclusive = no clear call, values can overlap the other calls; inactive = mostly above about 0.92. This is one part of the list.

Experiment: chemical genetic growth profiling, strain panel (AID 1159580);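 note: tested at 20 µM; growth read once vehicle control cultures reached saturation at 30 °C; 1 = growth at the plate median or of vehicle wells; lower values mean less growth of the strain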
Settings: S. cerevisiae deletion strains, growth OD
[1] = locus YAR019C, strain CDC15, hits give low values
[2] = locus YBL105C, strain PKC1, hits give low values
[3] = locus YBR135W, strain CKS1, hits give low values
[4] = locus YBR136W, strain MEC1, hits give low values
[5] = locus YBR160W, strain CDC28, hits give low values
[6] = locus YDL017W, strain CDC7, hits give low values
[7] = locus YDL028C, strain MPS1, hits give low values
[8] = locus YDL101C, strain DUN1, hits give low values
[9] = locus YDL108W, strain KIN28, hits give low values
[10] = locus YDL132W, strain cdc53, hits give low values
[11] = locus YDL214C, strain PRR2, hits give low values
[12] = locus YDR052C, strain DBF4, hits give low values
[13] = locus YDR054C, strain cdc34, hits give low values
[14] = locus YDR226W, strain ADK1, hits give low values
[15] = locus YDR477W, strain SNF1, hits give low values
[16] = locus YER123W, strain YCK3, hits give low values
[17] = locus YER133W, strain GLC7, hits give low values
[18] = locus YFL009W, strain cdc4, hits give low values
[19] = locus YFL029C, strain CAK1, hits give low values
[20] = locus YFR003C, strain YPI1, hits give low values
[21] = locus YFR019W, strain FAB1, hits give low values
[22] = locus YFR028C, strain CDC14, hits give low values
[23] = locus YGR040W, strain KSS1, hits give low values
[24] = locus YGR052W, strain FMP48, hits give low values
[25] = locus YGR092W, strain DBF2, hits give low values
[26] = locus YHR030C, strain SLT2, hits give low values
[27] = locus YHR079C, strain IRE1, hits give low values
[28] = locus YHR082C, strain KSP1, hits give low values
[29] = locus YHR205W, strain SCH9, hits give low values
[30] = locus YIL147C, strain SLN1, hits give low values
[31] = locus YJL095W, strain BCK1, hits give low values
[32] = locus YJL128C, strain PBS2, hits give low values
[33] = locus YJL157C, strain FAR1, hits give low values
[34] = locus YJR016C, strain ILV3, hits give low values
[35] = locus YJR066W, strain TOR1 (second series), hits give low values
[36] = locus YJR066W, strain TOR1, hits give low values
[37] = locus YKL048C, strain ELM1, hits give low values
[38] = locus YKL067W, strain YNK1, hits give low values
[39] = locus YKL101W, strain HSL1, hits give low values
[40] = locus YKL193C, strain SDS22, hits give low values
[41] = locus YKL203C, strain TOR2, hits give low values
[42] = locus YLR113W, strain HOG1, hits give low values
[43] = locus YLR133W, strain CKI1, hits give low values
[44] = locus YLR403W, strain SFP1, hits give low values
[45] = locus YML070W, strain DAK1, hits give low values
[46] = locus YMR001C, strain CDC5, hits give low values
[47] = locus YMR205C, strain PFK2 (second series), hits give low values
[48] = locus YMR277W, strain FCP1, hits give low values
[49] = locus YNL006W, strain LST8, hits give low values
[50] = locus YNL020C, strain ARK1, hits give low values
[51] = locus YNL161W, strain CBK1, hits give low values
[52] = locus YNL183C, strain NPR1, hits give low values
[53] = locus YNL207W, strain RIO2, hits give low values
[54] = locus YNL222W, strain SSU72, hits give low values
[55] = locus YNL307C, strain MCK1 (second series), hits give low values
[56] = locus YOL078W, strain AVO1, hits give low values
[57] = locus YOL136C, strain PFK27, hits give low values
[58] = locus YOR061W, strain CKA2, hits give low values
[59] = locus YOR119C, strain RIO1, hits give low values
[60] = locus YOR231W, strain MKK1, hits give low values
[61] = locus YOR329C, strain SCD5, hits give low values
[62] = locus YPL031C, strain PHO85, hits give low values
[63] = locus YPL153C, strain RAD53, hits give low values
[64] = locus YPL204W, strain HRR25, hits give low values
[65] = locus YPL209C, strain IPL1, hits give low values
[66] = locus YPL256C, strain CLN2, hits give low values
[67] = locus YPR025C, strain CCL1, hits give low values
[68] = locus YPR106W, strain ISR1, hits give low values
[69] = locus YPR111W, strain DBF20, hits give low values
[70] = strain NNK1, hits give low values
[71] = strain TSCII, hits give low values

Measured: normalized growth

Nc1nc(Cl)nc2c1ncn2[C@@H]1O[C@H](COP(=O)(O)OP(=O)(O)OP(=O)(O)O)[C@H](O)C1O (stereo partly specified)
inactive: locus YAL013W, strain DEP1, hits give low values 0.999 | locus YAL040C, strain CLN3, hits give low values 0.995 | locus YCL061C, strain MRC1 (second series), hits give low values 1 | locus YDR363W, strain ESC2, hits give low values 1.01 | locus YER002W, strain NOP16, hits give low values 0.99 | locus YGR078C, strain PAC10, hits give low values 1.01 | locus YJR075W, strain HOC1, hits give low values 1 | locus YMR307W, strain GAS1, hits give low values 0.997 | locus YNL128W, strain TEP1, hits give low values 1.01 | locus YNL175C, strain NOP13, hits give low values 0.995 | locus YNL197C, strain WHI3, hits give low values 1.02 | locus YNL224C, strain SQS1, hits give low values 0.987 | locus YOR083W, strain WHI5 (second series), hits give low values 1.01

CCCc1c(C(=O)Sc2ccccn2)cnn1-c1ccc(Cl)cc1
active: [42] 0.804 | [66] 0.755
inactive: [1] 0.957 | [2] 0.962 | [3] 0.957 | [4] 0.964 | [5] 0.944 | [6] 0.963 | [7] 0.966 | [8] 0.964 | [9] 0.955 | [10] 0.95 | [11] 0.861 | [12] 0.962 | [13] 0.948 | [14] 0.959 | [15] 0.876 | [16] 0.847 | [17] 0.878 | [18] 0.957 | [19] 0.948 | [20] 0.955 | [21] 0.908 | [22] 0.955 | [23] 0.845 | [24] 0.919 | [25] 0.879 | [26] 0.933 | [27] 0.931 | [28] 0.907 | [29] 0.93 | [30] 0.967 | [31] 0.951 | [32] 0.932 | [33] 0.849 | [34] 0.955 | [35] 0.822 | [36] 0.87 | [37] 0.911 | [38] 0.885 | [39] 0.912 | [40] 0.961 | [41] 0.942 | [43] 0.912 | [44] 0.861 | [45] 0.869 | [46] 0.953 | [47] 0.932 | [48] 0.964 | [49] 0.98 | [50] 0.911 | [51] 0.955 | [52] 0.881 | [53] 0.955 | [54] 0.957 | [55] 0.912 | [56] 0.957 | [57] 0.878 | [58] 0.898 | [59] 0.947 | [60] 0.897 | [61] 0.957 | [62] 0.903 | [63] 0.899 | [64] 0.895 | [65] 0.952 | [67] 0.954 | [68] 0.95 | [69] 0.937 | [70] 0.961 | [71] 0.955

CCCc1c(C(=O)NC2Cc3ccccc3C2)cnn1-c1ccccc1
inactive: [1] 0.986 | [2] 0.99 | [3] 0.996 | [4] 0.99 | [5] 0.99 | [6] 0.999 | [7] 0.993 | [8] 0.993 | [9] 0.997 | [10] 0.99 | [11] 0.976 | [12] 0.998 | [13] 0.983 | [14] 0.991 | [15] 0.964 | [16] 0.979 | [17] 0.965 | [18] 0.986 | [19] 0.988 | [20] 0.995 | [21] 0.974 | [22] 0.986 | [23] 0.96 | [24] 1.05 | [25] 1.01 | [26] 0.97 | [27] 1 | [28] 1.04 | [29] 0.991 | [30] 0.994 | [31] 0.991 | [32] 0.979 | [33] 0.969 | [34] 0.98 | [35] 0.93 | [36] 0.986 | [37] 0.982 | [38] 0.991 | [39] 0.972 | [40] 0.988 | [41] 1.01 | [42] 0.951 | [43] 0.968 | [44] 0.956 | [45] 0.97 | [46] 0.987 | [47] 0.987 | [48] 0.989 | [49] 0.995 | [50] 0.984 | [51] 0.991 | [52] 0.998 | [53] 0.987 | [54] 0.992 | [55] 0.998 | [56] 0.985 | [57] 0.96 | [58] 0.977 | [59] 1.01 | [60] 0.934 | [61] 0.992 | [62] 0.98 | [63] 0.956 | [64] 0.963 | [65] 0.994 | [66] 0.921 | [67] 0.998 | [68] 0.98 | [69] 0.981 | [70] 0.986 | [71] 0.997

CCCc1c(C(=O)NNc2cccc(Cl)c2)cnn1-c1ccccc1
inactive: [1] 0.984 | [2] 0.974 | [3] 0.987 | [4] 0.982 | [5] 0.976 | [6] 0.974 | [7] 0.995 | [8] 0.978 | [9] 0.988 | [10] 0.993 | [11] 0.944 | [12] 0.983 | [13] 0.986 | [14] 0.98 | [15] 0.954 | [16] 0.917 | [17] 0.957 | [18] 0.986 | [19] 0.98 | [20] 0.987 | [21] 0.937 | [22] 0.981 | [23] 0.925 | [24] 1 | [25] 0.957 | [26] 0.963 | [27] 0.963 | [28] 1 | [29] 0.933 | [30] 0.992 | [31] 0.968 | [32] 0.917 | [33] 0.937 | [34] 0.986 | [35] 0.911 | [36] 1.02 | [37] 0.968 | [38] 0.947 | [39] 0.924 | [40] 0.988 | [41] 0.987 | [42] 0.864 | [43] 0.936 | [44] 0.917 | [45] 0.927 | [46] 0.979 | [47] 0.948 | [48] 0.987 | [49] 0.996 | [50] 0.927 | [51] 0.983 | [52] 0.98 | [53] 0.983 | [54] 0.976 | [55] 0.935 | [56] 0.985 | [57] 0.897 | [58] 0.963 | [59] 1.01 | [60] 0.898 | [61] 0.981 | [62] 0.963 | [63] 0.94 | [64] 0.924 | [65] 0.973 | [66] 0.892 | [67] 0.982 | [68] 0.959 | [69] 0.965 | [70] 0.971 | [71] 0.988
